In the library only some 9.2% were active in any assay of this set; here they are far more common.
JMJD2E inh = qHTS Assay for Inhibitors of Human Jumonji Domain Containing 2E (JMJD2E) | JMJD2E catalytic domain, FDH-coupled NADH fluorescence (FDH is formaldehyde dehydrogenase) | Potency, µM (series often up to 57.1 µM), for the others: at the top dose activity change, negative = inhibition, most hits filed as inhibitors | AID 2147, 2009 | 230,000 tested, 1.6% active;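 note: 0% = wells with enzyme and -100% = buffer wells without enzyme; nearly all actives have a fitted effect of over 50% in size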
HttQ103 aggreg = qHTS Multiplex Assay to Identify Dual Action Probes in a Cell Model of Huntington: Aggregate Formation (GFP) | PC12 HttQ103-GFP aggregates, Acumen cytometry, 40 h | Potency, µM (titrated, usually from 46.1 µM), without a hit: at the highest dose activity change, negative = inhibition, hits mostly inhibitors | 220,000 tested, 1.1% active | AID 1688, 2009; active = well fitted curve in the direction sought with a large enough effect; inconclusive = small, poorly fitted or top-dose-only effect, or another doubt; inactive = no such curve, though single readings can be large; an effect the other way counts as inactive or inconclusive; note: % is set by controls: 0 for no effect and ±100 for the full control effect; nearly all actives have a fitted effect of over 60% in size
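Huntingtin Q103 exon 1–GFP aggregates in induced PC12 cells (100 nM tebufenozide) were quantified by cytometry from lysates, with compounds dosed in titration.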
ALDH1A1 block = qHTS Assay for Inhibitors of Aldehyde Dehydrogenase 1 (ALDH1A1); Aldehyde dehydrogenase 1A1 (Homo sapiens), P00352; Purified ALDH1A1, NADH fluorescence, propionaldehyde substrate; Potency, µM (series often up to 75.3 µM), inactives show at the top dose activity, negative = inhibition, actives largely listed as inhibitors; 220,000 tested, 7.3% active; AID 1030, 2008;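 note: plate controls were no enzyme wells and a reference inhibitor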
Target sequence (P00352 whole entry, looked up): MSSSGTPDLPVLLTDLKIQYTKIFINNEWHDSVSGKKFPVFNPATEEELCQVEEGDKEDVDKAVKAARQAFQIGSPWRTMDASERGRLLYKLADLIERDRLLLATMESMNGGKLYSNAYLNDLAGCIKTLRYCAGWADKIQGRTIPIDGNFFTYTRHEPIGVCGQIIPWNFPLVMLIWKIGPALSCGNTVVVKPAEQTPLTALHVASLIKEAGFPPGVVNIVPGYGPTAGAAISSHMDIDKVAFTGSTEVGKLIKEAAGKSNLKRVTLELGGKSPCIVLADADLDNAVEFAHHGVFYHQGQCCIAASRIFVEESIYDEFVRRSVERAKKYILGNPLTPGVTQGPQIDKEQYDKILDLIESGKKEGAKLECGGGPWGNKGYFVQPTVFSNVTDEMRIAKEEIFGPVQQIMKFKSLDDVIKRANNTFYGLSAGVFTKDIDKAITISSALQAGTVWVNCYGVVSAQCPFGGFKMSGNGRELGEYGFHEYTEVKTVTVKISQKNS
Lamin A splicing = qHTS Assay for Modulators of Lamin A Splicing. HeLa LMNA splicing GFP/RFP minigene ratio, 48 h. Potency, µM (highest dose often 46.1 µM), for the others: at the top dose ratio change, negative = inhibition, usual class: inhibitors. 200,000 tested, 0.01% active; active = well fitted inhibition curve with a large enough effect in the signal ratio, with a control signal flat, not every such curve was filed as active; inconclusive = small, poorly fitted or top-dose-only effect, or effect the other way, or a change in a side signal; the % refers to the signal ratio; note: % is set by controls: 0 for no effect and ±100 for the full control effect
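S3 HeLa cells stably expressing lamin A-EGFP splicing minigene plus DsRed2, 600 cells/well, 48 h compound exposure at 37C. Laser-scanning cytometry; analysed as GFP (500-530 nm)/RFP (575-640 nm) total intensity ratio; 0.5% DMSO vehicle.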
HPGD block = qHTS Assay for Inhibitors of HPGD (15-Hydroxyprostaglandin Dehydrogenase); 15-hydroxyprostaglandin dehydrogenase [NAD(+)] (Homo sapiens), P15428; purified HPGD, NADH fluorescence kinetic, PGE2 substrate; Potency, µM, for the others: top-dose activity change, negative = inhibition, most hits filed as inhibitors; 150,000 tested, 4.3% active; note: % is set by controls: 0 for no effect and ±100 for the full control effect
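NADH formation kinetics: reaction with 30 uM PGE2 and 1 mM NAD+ (final), 20 nM enzyme, Tris-HCl pH 8 with Tween 20, after 15 min compound preincubation at room temperature. Fluorescence change, last versus first of five reads.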
HTT ATP protect = qHTS Multiplex Assay to Identify Dual Action Probes in a Cell Model of Huntington: Cytoprotection (ATP); PC12 HTT-Q103 induced, cytoprotection, ATP luminescence, 40 h; 230,000 tested, 0.14% active; Potency, µM (doses to about 56.4 µM), without a hit: cytoprotection (ATP increase), most hits filed as activators; active = well fitted curve in the direction sought with a large enough effect; inconclusive = small, poorly fitted or top-dose-only effect, or another doubt; inactive = no such curve, though single readings can be large; an effect the other way counts as inactive or inconclusive; note: % of control where 0% means no effect; nearly all actives have a fitted effect of over 45% in size
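Rat PC12, Q103 Htt exon1-GFP fusion, ecdysone promoter; tebufenozide inducer 100 nM final; compound titration; qHTS, 1500 cells/well; ATPlite luminescent read.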
An asterisk follows results filed as active; [ ] = another dose, or the depositor's remark. Unless noted, calls come from the whole dose curve; as a rule, active = well fitted inhibition curve with a large enough effect (not every such curve was filed as active); inconclusive = small, poorly fitted or top-dose-only effect, or another doubt; inactive = no such curve, though single readings can be large or run the other way. Potency is the fitted concentration of half-maximal effect.

`O=C(NCC(O)COc1ccc([N+](=O)[O-])cc1)Nc1ccccc1` (stereo not drawn) gave JMJD2E inh -1%, HttQ103 aggreg 3%[9.22 µM], ALDH1A1 block 20µM* and HTT ATP protect -4%[10 µM].
`COc1ccc(N2CCN(C(=O)CCc3ccc(S(=O)(=O)NC(C)(C)C)cc3)CC2)cc1` gave JMJD2E inh 9%, HttQ103 aggreg -15%[9.22 µM] and HTT ATP protect -6%[10 µM].
For Cc1ccc(N/C=C2/Sc3ccccc3NC2=O)cc1 the results were JMJD2E inh -3%, HttQ103 aggreg -6%[9.22 µM], ALDH1A1 block 22µM*, Lamin A splicing inconclusive and HTT ATP protect -14%.
Screening COc1ccc(-c2nn(-c3ccccc3)cc2/C=N/NC(N)=S)cc1OC returned JMJD2E inh inconclusive, HttQ103 aggreg 19%, ALDH1A1 block 11%, Lamin A splicing inconclusive and HPGD block -28%.
For CCCC(=O)OC1=CN(Cc2ccccc2)S(=O)(=O)c2ccccc21 the results were Lamin A splicing 9%[46 µM].
COC(=O)c1ccccc1NC1=C/C(=N\S(=O)(=O)c2cccs2)c2ccccc2C1=O was read as JMJD2E inh inconclusive, HttQ103 aggreg inconclusive, ALDH1A1 block 3.2µM*, Lamin A splicing inconclusive, HPGD block inconclusive and HTT ATP protect -89%.
O=C(CN1C(=O)S/C(=C\C=C\c2ccccc2)C1=O)Nc1cccc(O)c1 was read as JMJD2E inh -28%, HttQ103 aggreg inconclusive, ALDH1A1 block 32µM*, Lamin A splicing inconclusive, HPGD block -23% and HTT ATP protect -17%[10 µM].
`O=c1[nH]c(C(F)(F)F)nc2c1nnn2Cc1ccccc1F` gave JMJD2E inh -14%, HttQ103 aggreg -11%, ALDH1A1 block 12%, Lamin A splicing 21%, HPGD block 18µM* and HTT ATP protect -5%.
Screening O=C(CN(c1ccccc1)S(=O)(=O)c1ccccc1)NCCSCc1ccco1 returned JMJD2E inh -29%, HttQ103 aggreg 8%, ALDH1A1 block 10µM*, Lamin A splicing 11%, HPGD block -8% and HTT ATP protect -5%.
O=C(Cc1ccc([N+](=O)[O-])cc1)NCc1ccncc1 was read as JMJD2E inh -4%, HttQ103 aggreg 2%, ALDH1A1 block 3% and HTT ATP protect -12%.
For Cc1nn2c(NCCOCCO)c3c(nc2c1-c1ccccc1)CCCC3 the results were JMJD2E inh 3%, HttQ103 aggreg -15%, ALDH1A1 block 32µM*, Lamin A splicing 4%, HPGD block -15% and HTT ATP protect -37%.
O=C(O)CCC(=O)NC1CCCCCCC1 was read as JMJD2E inh -1%, HttQ103 aggreg -1%, ALDH1A1 block 19%, Lamin A splicing -1%, HPGD block -5% and HTT ATP protect -29%[0.074 µM].
For O=C(CN1C(=O)COc2ccccc21)NCCC1=CCCCC1 the results were JMJD2E inh 8%, HttQ103 aggreg 11%, ALDH1A1 block inconclusive, Lamin A splicing 14%, HPGD block 0% and HTT ATP protect -13%[1.9 µM].
For COc1ccc(N2C(=O)CSC(c3ccccc3)C2=O)cc1 (stereo not drawn) the results were JMJD2E inh -4%, HttQ103 aggreg 15%, ALDH1A1 block inconclusive and HTT ATP protect 20%[10 µM].
`COc1ccccc1CNC(=O)CSc1nc2ccccc2c(=O)n1CCCN1CCOCC1` gave JMJD2E inh 2%, HttQ103 aggreg -14%, ALDH1A1 block 6%, Lamin A splicing 11%[46 µM] and HTT ATP protect 4%[10 µM].
Screening COC(=O)c1cc(OC)nc(OC)c1 returned JMJD2E inh inconclusive, HttQ103 aggreg 16%[9.22 µM], ALDH1A1 block inconclusive and HTT ATP protect 2%[10 µM].
COc1ccc(Nc2nnc(SCc3cc([N+](=O)[O-])cc4c3OCOC4)s2)cc1 was read as JMJD2E inh -7%, HttQ103 aggreg 4%, ALDH1A1 block inconclusive, Lamin A splicing 4%, HPGD block 25µM* and HTT ATP protect 18%.
Screening CCOC(=O)N1CCN(c2c(NCc3ccc(F)cc3)c(=O)c2=O)CC1 returned JMJD2E inh 6%, HttQ103 aggreg -19%[9.22 µM] and HTT ATP protect -31%[10 µM].
Screening O=C(O)C[C@H](Nc1ccccc1)C(=O)O returned ALDH1A1 block -2%[13.5 µM], HPGD block -10% and HTT ATP protect 12%[10 µM].
Screening CC1CN(c2ccccc2)C(=O)CS1 (stereo not drawn) returned JMJD2E inh 6%, HttQ103 aggreg -6%, ALDH1A1 block 15µM*, Lamin A splicing 12%, HPGD block 16µM* and HTT ATP protect 4%.
`O=C(c1cccs1)N1CCC(c2ccccc2)C1` (stereo not drawn) gave JMJD2E inh -6%, HttQ103 aggreg -16%, ALDH1A1 block -15%, Lamin A splicing -1%, HPGD block -18% and HTT ATP protect -19%.
Screening COCCCNC(=S)Nc1ccc(C)cc1[N+](=O)[O-] returned JMJD2E inh 8%, HttQ103 aggreg -20%, ALDH1A1 block inconclusive and Lamin A splicing inconclusive.
`CCOC(=O)/C(C#N)=C\C1=C(N2CCCC2)CC(C)(CC)OC1` (stereo not drawn) gave JMJD2E inh -19%, HttQ103 aggreg 2%, ALDH1A1 block inconclusive, Lamin A splicing -6%, HPGD block -20% and HTT ATP protect 1%[10 µM].
Cc1cc(/C=N/NC(N)=S)c(C)n1-c1ccc(Br)cc1 was read as JMJD2E inh inconclusive, HttQ103 aggreg -29%, ALDH1A1 block 16µM*, Lamin A splicing inconclusive and HTT ATP protect -27%.
O=C(Nc1cccc(F)c1)N1CCCC2(CCN(C(=O)c3cc(C(F)(F)F)cc(C(F)(F)F)c3)CC2)C1 was read as ALDH1A1 block 2%, HPGD block -7% and HTT ATP protect -39%.
`CCn1c(SCC(=O)c2ccccc2)nnc1-c1cnccn1` gave JMJD2E inh -1%, HttQ103 aggreg -11%, ALDH1A1 block -8%, Lamin A splicing 12%, HPGD block 18µM* and HTT ATP protect 5%.
Screening COCCSc1ccccc1C(=O)Nc1ccc(Cl)cc1 returned JMJD2E inh -14%, HttQ103 aggreg 10%, ALDH1A1 block -7%, Lamin A splicing 12%[46 µM] and HTT ATP protect -29%.
For C=CCn1c(N)cc(=O)nc1SCC(=O)N(c1ccccc1)c1ccccc1 the results were JMJD2E inh -2%, HttQ103 aggreg 6%, ALDH1A1 block 22µM* and HTT ATP protect -17%.

High-throughput results deposited in PubChem by National Center for Advancing Translational Sciences (NCATS).
